Data from PubChem BioAssay (NCI).
The panel holds about 83,000 compounds, 20% with a hit somewhere; the sample as a whole holds those more often.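 The endpoint reported here, percent growth, reads 100 for growth as untreated, 0 for no net growth and -100 for all cells dead.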 Unmarked numbers belong to inactive results. Activity calls are given as the source filed them. Rule for the calls: active = growth percent below 10; inactive = the rest.

Tests used:
Experiment in all cases: NCI-60 one-dose screen, 48 h (100 = growth as untreated, 0 = no growth, -100 = all killed)
Conditions in all cases: 10 µM
NCI-H23 lung = tested on: NCI-H23 lung
NCI-H226 lung = tested on: NCI-H226 lung
NCI-H322M lung = tested on: NCI-H322M lung
HOP-62 NSCLC = tested on: HOP-62 NSCLC
NCI-H460 lung = tested on: NCI-H460 lung
HOP-92 NSCLC = tested on: HOP-92 NSCLC
NCI-H522 lung = tested on: NCI-H522 lung
A549/ATCC NSCLC = tested on: A549/ATCC NSCLC
786-0 renal = tested on: 786-0 renal
COLO 205 colon = tested on: COLO 205 colon

Structure (SMILES)	growth (NCI-H23 lung)	growth (NCI-H226 lung)	growth (NCI-H322M lung)	growth (HOP-62 NSCLC)	growth (NCI-H460 lung)	growth (HOP-92 NSCLC)	growth (NCI-H522 lung)	growth (A549/ATCC NSCLC)	growth (786-0 renal)	growth (COLO 205 colon)
O=C(NO)c1ccc(CN2CCN(c3nc(-c4ccccc4)c4ccccc4n3)CC2)cc1	-5.08% (active)	3.26% (active)	23.6%	2.94% (active)	6.1% (active)	37%	-21.2% (active)	1.35% (active)	14%	6.97% (active)
O=C(CNc1nc(-c2ccccc2)cs1)Nc1cccc([N+](=O)[O-])c1	-92.5% (active)	-42.5% (active)	-71.4% (active)	-76.2% (active)	4.92% (active)	-49.2% (active)	-83.2% (active)	-72.7% (active)	-85.1% (active)	-64.1% (active)
Cc1ccc(NC(=O)NCn2c(=O)[nH]c3ccccc3c2=O)cc1	53.2%	22.5%	89.1%	44.8%	64.7%	30.7%	73.7%	81.1%	50.7%	115%
O=c1[nH][nH]c(Nc2ccccc2)c1N=Nc1ccc(F)cc1	102%	84.4%	83.5%	119%	101%	71.2%	75.1%	84.8%	91.3%	107%
Cc1ccc(-c2ccc(SCC(=O)Nc3ccc(Cl)c(C(F)(F)F)c3)nn2)cc1	30%	65.6%	90.1%	30%	13.8%	72.7%	-1.27% (active)	40.4%	35.1%	-11% (active)
O=C1Nc2cc(-c3ccc(NC(=O)c4cccc([N+](=O)[O-])c4)cc3)ccc2/C1=C/c1ccc[nH]1	71.6%	76.7%	102%	94.9%	103%	109%	84.3%	94.5%	103%	42.9%
CCOP(=O)(OCC)O[C@H]1CCC(=O)[C@@H]2[C@H]1[C@H]1C[C@@H]3[C@@]4(C)CCCC(C)(C(=O)OC)[C@@H]4CC[C@@]23C=C1C(C)C (stereo not given in full)	50.3%	48.9%	102%	76.8%	66.4%	46.8%	31.6%	49.7%	63.3%	47.6%
CC(=O)Oc1ccccc1C(=O)Oc1ccc(C(=O)/C=C/c2ccncc2)cc1	36.9%	62.8%	66.5%	83.4%	35.6%	94.1%	59.1%	81%	53.2%	40.4%
Cc1ccc(-c2cc(C(=O)N=Nc3c(O)[nH]c4ccccc34)c3ccccc3n2)cc1	31.8%	47%	69.8%	66.2%	-35.8% (active)	21.6%	56.6%	2.51% (active)	35.8%	-5.04% (active)
CN(C)c1ccc(/C=C/C(=O)c2ccc(NC(=O)CN3C(=O)NC(C)(c4ccccc4)C3=O)cc2)cc1 (stereo not given)	66%	53.2%	88.8%	88.9%	73.7%	65.3%	78.3%	56.5%	29.8%	110%
COc1ccc(C(=O)NC(=S)N2CCN(c3ncnc4c3cnn4-c3ccccc3)CC2)cc1	60%	9.11% (active)	66.8%	31.9%	55.8%	32%	41.2%	58.8%	82.8%	79.7%
COc1cccc(/C=C2\N=C(C)N(CCc3ccc(S(N)(=O)=O)cc3)C2=O)c1	102%	104%	96.5%	93.5%	105%	92.8%	94.5%	101%	90.4%	131%
CCCn1c(O)c(N=Nc2nc(-c3cc4ccccc4oc3=O)cs2)c2cc(Br)ccc21	94.8%	93.9%	102%	94.8%	110%	86.3%	93.4%	110%	75.1%	139%
CN1CCc2c(sc3ncnc(N/N=C/c4cn(-c5ccccc5)nc4-c4ccc(Cl)cc4)c23)C1	-20.6% (active)	33.1%	28.7%	29.8%	1.06% (active)	45.7%	3.5% (active)	26.3%	25.3%	-30.1% (active)
CC(=O)C1=C(C)NC(SCC(=O)Nc2ccc(S(=O)(=O)Nc3cc(C)on3)cc2)=NC1c1ccccc1 (stereo not given)	102%	117%	102%	105%	98.3%	132%	100%	99.1%	102%	122%
Oc1ccc(/C=C2\CCCc3cc4ccc(O)cc4[o+]c32)c(O)c1	30%	77.6%	63.3%	44.7%	19.8%	40.9%	4.53% (active)	83%	24.4%	50.6%
CN1CCN(c2ccc(Nc3nc(N4CCN(S(=O)(=O)c5ccc(F)cc5)CC4)c4sccc4n3)cc2)CC1	-64.4% (active)	-74.7% (active)	-88% (active)	-49.6% (active)	-73% (active)	-66.3% (active)	-86.4% (active)	-48.9% (active)	-72.6% (active)	-79.9% (active)
CCOC(=O)c1c(CSc2ccccc2)n(C)c2cc(CN(C)C)c(O)c(CN(C)C)c12	33.8%	46.6%	47.7%	72.2%	34.6%	32.5%	62.4%	49.6%	45.3%	-37.8% (active)
N#Cc1c(NC(=O)c2ccc(C(F)(F)F)cc2C(F)(F)F)sc2c1CCC(=O)C2	-50% (active)	-7.56% (active)	12.4%	7.49% (active)	12%	-61.5% (active)	-72.5% (active)	9.8% (active)	4.38% (active)	-73.3% (active)
Cc1cc(C)nc(/N=C(\N)Nc2ccc(S(=O)(=O)Nc3nc(C)cc(C)n3)cc2)n1	104%	102%	106%	104%	116%	117%	98.4%	106%	111%	120%
O=C1NC(=NC2CCCCCC2)N/C1=C\c1ccc2ncoc2c1	19.2%	14.9%	24.5%	36.8%	20.2%	51.3%	12.6%	17%	40.6%	9.19% (active)
CONC[C@]1(C)C=C2C(=O)[C@](C)(O)C3(CC3)C(C)=C2[C@H]1O	-82.6% (active)	-26.7% (active)	-9.89% (active)	-21.7% (active)	-24.4% (active)	-16.6% (active)	-71.1% (active)	5.7% (active)	5.71% (active)	-79.1% (active)
